# Shown are actives, neighbours in structure and some others; about 0.44% of the full set was active somewhere.
# RmlCD inh mix: inhibitors of RmlC and RmlD coupled enzymes | AID 1532 | inhibition, % at 5.5 µM | 110,000 tested, 0.39% active | RmlC/RmlD coupled enzyme inhibition, 384-well mixture HTS; in the data active = inhibition above about 30%, passing the limit was not always enough
# YopH PTP inh: YopH (Yersinia) phosphatase inhibition; fluorescence Ex485/Em525; inhibition, % (concentration not given with the values); 140,000 tested, 0.16% active; in the data active = inhibition above about 50%
# RmlCD artifact: RmlC/RmlD fluorescence artifact, counter-screen; calls only; AID 1696; 360 tested, 96% active; RmlC/RmlD assay fluorescence artifact counter-screen; shares compounds with RmlCD inh mix; call rule not given here;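 also: compound alone with no enzyme and no substrates present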
# * hit, by the source's call; i = inactive; / = no result shown; + = active, no number.
SMILES,RmlCD inh mix,YopH PTP inh,RmlCD artifact
Cc1ccc(N2C(N)=C(C#N)C(c3cccnc3)C3=C2CCCC3=O)cc1 (centres undefined),/,-38,/
Cc1nc(NC(=O)/C=C/c2ccccc2)sc1C(=O)Nc1ccc(Cl)cc1,-15,-32,/
COC(C[C@H]1O[C@H]1[C@H](O)[C@@H](C)OCc1ccccc1)OC,-5,/,/
COc1ccc(CNc2nc3c(c(C(F)(F)F)n2)CCCCC3)cc1,-4,-15,/
Cc1ccc2nc(-c3ccc(NC(=S)NCCC(C)C)cc3)sc2c1,130*,-2,+
COCCN(C(=O)c1cccc(OC)c1)c1nnc(-c2ccncc2)s1,-36,-51,/
Cn1c(/C=N/n2cnnc2)nc2ccccc21,44*,-116,+
CCN(CC)S(=O)(=O)c1cccc2cc(C(=O)O)c(O)cc12,20,-54,/
COC(=O)c1sc2cnccc2c1N,34*,-34,+
O=C(COC(=O)C12CC3CC(CC(C3)C1)C2)Nc1ccccc1F,/,-32,/
COc1ccc(N/C(=C2\CCCC2=O)C2CCCCC2)cc1,-2,/,/
CCOc1cc(C(=O)Nc2ccccc2F)cc(Br)c1OCC,/,-5,/
CN(C(=O)c1ccncc1)c1nnc(-c2ccccn2)s1,108*,-43,+
CC(C)CNC(=O)c1cccc(NC(=O)c2ccc(Cl)c([N+](=O)[O-])c2)c1,/,-31,/
Cc1ccc(OCc2ccc(C(=O)Nc3nc4ccccc4n3C)o2)c([N+](=O)[O-])c1,/,-21,/
CN(C(=O)c1cccc(C#N)c1)c1nnc(C2CCOC2)s1 (centres undefined),-7,-31,/
CCOc1cc(/C=C2/C(=N)N3C=CSC3=NC2=O)ccc1OCCCOc1ccccc1C,40*,-2,+
N=c1c(C(=O)NCc2ccc(F)cc2)cc2c(=O)n3ccccc3nc2n1Cc1cccnc1,53*,-18,+
CCCCCCCN=CC1=C(O)CC(c2ccccc2)CC1=O (centres undefined),/,-16,/
CCCOc1ccc2c(CC)cc(=O)oc2c1C,/,-35,/
O=C(O)c1cc(-c2ccccc2)nc2ccccc12,4,-27,/
C=CCn1c(=N)c(C(=O)NCCCOC)cc2c(=O)n3cc(C)ccc3nc21,/,-26,/
O=C(NC(Cc1ccccc1)C(=O)O)c1ccc(S(=O)(=O)N2CCCCC2)cc1 (centres undefined),10,-16,/
CCN1C(=O)C(CC(=O)Nc2ccc(OC)cc2)N(Cc2ccc3c(c2)OCO3)C1=S (centres undefined),/,3,/
Nc1cc2nc3ccccc3oc-2cc1=O,-20,/,/
SMILES,RmlCD inh mix,YopH PTP inh,RmlCD artifact
CC(C)OC(=O)CC(=O)CSc1nc2c(c(-c3cccs3)c1C#N)CCC2,/,-42,/
COC(=O)C1=CNC=C(C(=O)OC)C1c1ccc(Cl)cc1,-24,16,/
CN(C(=O)c1ccncc1)c1nnc(-c2cccnc2)s1,/,5,/
COC(C/C=C\C(=O)[C@@H](C)OCc1ccccc1)OC,-3,/,/
Cc1cc(/C=C(\C#N)C(=O)OCC(=O)NC(=O)NC(C)(C)C)c(C)n1CCC(C)C,2,5,/
CC(C)CN(Cc1c(O)ccc2c3c(c(=O)oc12)CCC3)CC(C)C,95*,-112,+
O=C(Nc1cccnc1)c1coc(=O)c2ccccc12,61*,-32,+
CCNC(=O)OCC12CC3CC(CC(C3)C1)C2,/,-5,/
CC(=O)Oc1cc2oc(=O)cc(C)c2cc1OC(C)=O,i,-23,/
Cc1ccc(-c2nc3ncccc3o2)cc1NC(=O)COc1ccccc1,-12,-29,/
N#CC1=C(N)S[C@H](C(=O)C23CC4CC(CC(C4)C2)C3)[C@H]1c1ccncc1,-5,18,/
O=c1[nH]c(Nc2ccccc2Cl)cc2ccccc12,-2,/,/
COC(=O)Cc1c(C)c2c(OCc3nn[nH]n3)cc(C)cc2oc1=O,38*,-61,+
Cc1cc(NCCCN2CCOCC2)n2c(nc3ccccc32)c1C#N,71*,-43,+
O=C(CSc1nc2ccccc2c(=O)n1NC(=O)Cc1ccccc1)NCCc1ccccc1,7,-42,/
CCOC(=O)c1cc2c(=O)n3cccc(C)c3nc2n(CC2CCCO2)c1=NC(C)=O (centres undefined),/,0,/
O=C(COC(=O)c1cc(-c2ccco2)nc2ccccc12)NCc1ccccc1,-27,-26,/
CCOC(=O)C(=O)Nc1cc(Cl)ccc1C,/,-36,/
CC1=C(C#N)C(c2cccnc2)C2=C(CCCC2=O)N1 (centres undefined),32*,-18,+
O=C(CSc1nnc(NCc2ccccc2)s1)c1ccco1,-1,-26,/
C[C@H](NC(=O)c1ccccc1Cl)C(=O)OCC(=O)N1CC2(C)CC1CC(C)(C)C2 (some centres undefined),/,-60,/
CCOc1ccc(-c2cc(C(=O)O)c3ccccc3n2)cc1,32*,-28,+
CCc1nnc(NC(=O)CSc2nc3c(cc2C#N)CCC3)s1,56*,1,+
Cc1ccccc1N1CCN(c2ccc(NC(=O)C3CCCCC3C(=O)O)cc2)CC1 (centres undefined),/,-21,/
COc1cc2c(cc1OC)-c1cc(OCc3cccnc3)nc(=O)n1CC2,115*,34,+
SMILES,RmlCD inh mix,YopH PTP inh,RmlCD artifact
CC1=CC(C)(C)N2C(=O)C3(C(C#N)=C(N)OC4=C3C(=O)CC(C)(C)C4)c3c(C)c(C)cc1c32 (centres undefined),-13,-6,/
CCCCCCc1cc2cc(-c3nnc(-c4ccccc4OC)o3)c(=O)oc2cc1O,181*,-15,+
CC(C)(C)C1CCc2c(sc(NC(=O)c3ccco3)c2C(N)=O)C1 (centres undefined),64*,-22,+
Cc1c(O)ccc2c3c(c(=O)oc12)CCCC3,70,-30,/
C=CCN(C(=O)COc1ccccc1)c1nnc(-c2ccncc2)s1,154*,-7,+
CCOC(=O)c1sc(Nc2ccccc2)nc1C,-13,-19,/
C=CCn1c(=N)c(C(=O)NCCCOC)cc2c(=O)n3ccccc3nc21,66*,0,+
CCC(=O)Nc1ccc(S(=O)(=O)c2ccc(NC(=O)CC)cc2)cc1,i,-34,/
Cc1ccc(-c2cc(C(F)(F)F)c(C#N)c(=O)[nH]2)cc1,/,-20,/
COc1ccc2c(c1)c(C(O)CN1CCC(Cc3ccccc3)CC1)c(C)n2C (centres undefined),/,-16,/
CCCc1cc(NCCCCO)n2c(nc3ccccc32)c1C#N,-9,-32,/
CN(C(=O)c1ccno1)c1nnc(-c2ccccn2)s1,+,-19,+
Cc1ccccc1Nc1cc2ccccc2c(=O)[nH]1,4,101*,/
Cc1cccc(NC(=S)c2nc3ccccc3s2)c1,/,-36,/
CC(=O)OC1COC(n2ccc3cc([N+](=O)[O-])ccc32)C(OC(C)=O)C1OC(C)=O (centres undefined),-13,-14,/
CCOC(=O)c1oc2c(CN3CCN(C)CC3)c(O)ccc2c(=O)c1-c1ccccc1OC,9,-7,/
CNC(=O)COC(=O)c1cc(-c2ccco2)nc2ccccc12,/,/,+
O=c1oc2c(CN3CCOCC3)c(O)ccc2c2c1CCC2,100*,-29,+
COC(=O)c1sc2nc(N)c(C#N)cc2c1N,/,-24,/
